B2AR arrestin: qHTS assay of beta-arrestin-biased ligands of beta2-adrenergic receptor | Beta-2 adrenergic receptor (Homo sapiens), P07550 | beta-arrestin recruitment to beta2AR, cell-based reporter | Potency, µM (doses to about 46.1 µM), for the others: at the highest dose activation, most hits filed as activators | 0.02% of 330,000 active | AID 492947, 2010;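 further: potency means the concentration at half of the fitted maximal effect; 0% = DMSO controls and full agonism = EC100 isoproterenol or metaproterenol; nearly all actives have a fitted effect of over 65% in size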
Target sequence (P07550 whole entry, looked up): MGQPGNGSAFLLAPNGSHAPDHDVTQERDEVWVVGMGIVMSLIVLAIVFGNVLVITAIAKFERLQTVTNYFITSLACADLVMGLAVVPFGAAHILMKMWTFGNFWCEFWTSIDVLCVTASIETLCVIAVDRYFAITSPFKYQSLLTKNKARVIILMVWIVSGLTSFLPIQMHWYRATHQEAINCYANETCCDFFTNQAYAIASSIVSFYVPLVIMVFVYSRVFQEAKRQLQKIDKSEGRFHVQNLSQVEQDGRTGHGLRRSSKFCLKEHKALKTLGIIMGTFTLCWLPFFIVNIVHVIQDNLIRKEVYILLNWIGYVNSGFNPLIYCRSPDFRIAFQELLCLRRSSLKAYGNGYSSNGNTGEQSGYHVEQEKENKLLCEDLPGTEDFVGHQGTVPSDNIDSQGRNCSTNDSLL
ELG1 DNA repair: qHTS screen for small molecules that inhibit ELG1-dependent DNA repair in human embryonic kidney (HEK293T) cells expressing luciferase-tagged ELG1 | HEK293T ELG1-luciferase reporter, luminescence, 16 h; DNA damage induced by 5-fluorouridine | Potency, µM (doses to about 46.1 µM), inactives show top-dose activity change, negative = inhibition, hits mostly inhibitors | 2.3% of 330,000 active; further: potency means the concentration at half of the fitted maximal effect; nearly all actives have a fitted effect of over 55% in size
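5-Fluorouridine DNA damage + compound/DMSO, 2,000 cells/well, 16 h, 37 °C/5% CO2. ONE-Glo, 30 min RT, luminescence. Readout = decrease in reporter signal.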
RORg inh: qHTS for inhibitors of ROR gamma transcriptional activity | Nuclear receptor ROR-gamma (Mus musculus), P51450 | Drosophila S2 Gal4-RORgamma UAS-luciferase reporter, 20 h | Potency, µM (titrated, usually from 53.6 µM), for the others: at the top dose activity change, negative = inhibition, most hits filed as inhibitors | 5.4% of 310,000 active | AID 2551, 2010; further: potency means the concentration at half of the fitted maximal effect; nearly all actives have a fitted effect of over 60% in size
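Stable Schneider cell line, Gal4 DNA-binding domain fused to ROR gamma, UAS-luciferase. Cmpd 1 hr RT → CuSO4 700 uM final → 20 hr RT → luciferase reagent 10 min → luminescence.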
TSHR antag: Antagonists of the Thyroid Stimulating Hormone Receptor: HTS campaign | Thyrotropin receptor (Homo sapiens), P16473 | TSHR-expressing cells, TSH-stimulated cAMP HTRF, 2 h; hits give low values | activity change, negative = inhibition, % at 11.5 µM | 0.2% of 330,000 active | AID 504810, 2011;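 active means activity change below a set negative limit, meaning inhibition stronger than a set level, cut at about -70% in these data; inconclusive means activity change between two set negative limits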
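TSHR-expressing cells were treated with compounds, then stimulated with TSH at EC80 (4nM final) for 2 hours at 37 deg C. Cellular cAMP was measured by HTRF competition between lysate cAMP and cAMP-d2 for a cryptate-labelled anti-cAMP antibody.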
Gal4-VP16 FLuc: VP16 counterscreen qHTS for inhibitors of ROR gamma transcriptional activity. Potency, µM (top dose mostly 53.6 µM), without a hit: at the highest dose activity, negative = inhibition, hits mostly inhibitors. 3.5% of 310,000 active. Drosophila S2 Gal4-VP16 UAS-luciferase, luminescence, 20 h;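 further: Gal4-VP16 expression switched on by copper sulfate through the metallothionein promoter; potency means the concentration at half of the fitted maximal effect; nearly all actives have a fitted effect of over 50% in size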
The depositor's hits bear a star; ? = inconclusive; . = not tested or not shown; [ ] = another dose, or the depositor's remark. In the library only some 7.5% were active in any assay of this set; here they are far more common. Unless noted, the call rests on the fitted dose curve; in most records, active means well fitted curve in the direction sought with a large enough effect; inconclusive means small, poorly fitted or top-dose-only effect, or another doubt; inactive means no such curve, though single readings can be large; an effect the other way counts as inactive or inconclusive. Unless noted, on the % scale 0 is the no-effect control and ±100 the full control effect.

SMILES	B2AR arrestin	ELG1 DNA repair	RORg inh	TSHR antag	Gal4-VP16 FLuc
Cc1ccc(OCCSc2ncccn2)c(C)c1	0%	?	10µM*	-43	?
Cc1cc(C)c(S(=O)(=O)Nc2cccc3nsnc23)c(C)c1	-2%	-3%	5%	-15	-5%
NCCC(=O)N[C@H](Cc1cnc[nH]1)C(=O)O	.	.	-24%	.	4%
COC1/C=C/OC2(C)Oc3c(C)c(O)c4c(O)c(c(/C=N/N5CCN(C)CC5)c(O)c4c3C2=O)NC(=O)/C(C)=C/C=C/C(C)C(O)C(C)C(O)C(C)C(OC(C)=O)C1C (centres undefined)	.	.	-15%	.	-11%
COC(=O)c1ccc(CSc2nnc(Nc3ccc(C)cc3)s2)o1	0%	-13%	11%	9	-6%
CC(=O)Nc1cccc(Oc2nc(-c3ccccn3)nc3ccccc23)c1	0%	0%	5.6µM*	5	?
CCc1c(C#N)sc(C(N)=O)c1CC	0%	10µM*	5%	5	-6%
Cc1ccc(CNC(=S)Nc2ccc(OC(F)F)cc2C)cc1	0%	1%	5.6µM*	17	4.5µM*
COc1ccc(C(=O)N2CCC3(CCCN(c4cccc(-c5ccccc5)c4)C3)CC2)cc1	.	.	18%	.	3%
CCN(CC)S(=O)(=O)c1ccc(C(=O)/C=C/c2ccc(-c3ccc([N+](=O)[O-])cc3)o2)cc1	0%	-3%	-29%	2	6%
COCC(=O)N1CCC2(CCCN(c3cccc(-c4ccccc4)c3)C2)CC1	.	.	-4%	.	9%
O=C(COc1ccccc1)Nc1nccs1	-1%	?	13µM*	1	?
CO/N=C/c1c(-c2ccc(Cl)cc2)nc2cc(C)ccn12	0%	2%	8.9µM*	-17	6%
COc1ccccc1NC(=S)NC1CCCCC1	0%	-1%	4.5µM*	39	20µM*
CCc1ccc(CN(C)C(=O)C2=CC=CN3CCS(=O)(=O)N=C23)cc1	0%	?	.	0	.
O=C(Nc1ccc(C(=O)N2CCCCC2)cc1)Nc1cccc(Cl)c1	0%	?	?	-3	0%
CCOC(=O)c1c(-c2ccccc2)csc1NC(=O)c1cc(S(=O)(=O)N2CCOCC2)ccc1C	0%	10µM*	-10%	33	-11%
Cc1ccc(-c2cc(=O)c3cc(F)ccc3[nH]2)cc1	0%	25%	16%	8	-3%
CC1(C)CC2(CC(c3ccccc3F)c3cc(Cl)c(O)cc3O2)NC(=S)N1 (centres undefined)	0%	?	11µM*	-3	?
CCC(C)c1ccccc1NC(=O)COC(=O)c1ccc2[nH]c3c(c2c1)CCCC3 (centres undefined)	-1%	21µM*	6%	-13	20µM*
CCCCNC(=S)Nc1ccc(Cl)cc1	-3%	21%	7.1µM*	-3	?
Cc1ccc(S(=O)(=O)N2CCC(C(=O)OCC(=O)N(C)C3CCCCC3)CC2)cc1C	0%	4%	.	-12	.
Cc1ccc(CN2CCC(n3nccc3NC(=O)c3ccccc3C)CC2)o1	0%	18%	?	4	?
O=C(N/N=C\c1c(O)ccc2ccccc12)c1cncc(Br)c1	0%	?	5µM*	-22	4.5µM*
Fc1ccccc1C1c2cccn2CCN1C(=S)Nc1ccc(Br)cc1 (centres undefined)	0%	-16%	?	0	-13%
SMILES	B2AR arrestin	ELG1 DNA repair	RORg inh	TSHR antag	Gal4-VP16 FLuc
CC12CC3OS(=O)OC3CC3C4C(C(OCc5ccccc5)C31)C42 (centres undefined)	.	.	-5%[10 µM]	.	5%[10 µM]
Cc1cc(NC(=O)Nc2cccc(Cl)c2)n(-c2ccccc2)n1	0%	0%	6%	1	1%
O=C(NCCCCCCNC(=O)c1ccccc1O)c1ccccc1O	-1%	10µM*	3%	-28	?
O=C(O)c1ccc(-n2c(-c3ccc(Br)cc3)n[nH]c2=S)cc1	0%	2%	2%	12	2%
Cc1cc(O)c(C(C)(C)C)cc1Sc1cc(C(C)(C)C)c(O)cc1C	.	.	10µM*	.	?
Cc1ccc(S(=O)(=O)N2CCN(CC(=O)Nc3ccc(N4CCOCC4)cc3)CC2)cc1C	0%	0%	-6%[10 µM]	10	3%
CN(c1ccc(OCC(=O)OCC(=O)Nc2ccc(OC(F)F)cc2)cc1)S(=O)(=O)c1cccs1	0%	0%	.	.	.
COc1ccc(-c2nc(NC(=O)c3ccccc3)sc2-c2ccc([N+](=O)[O-])cc2)cc1	0%	-2%	-18%	13	6%
COC(=O)C1=C(C)N(C)C(=S)NC1c1ccc(Cl)cc1 (centres undefined)	-1%	-1%	7.9µM*	-6	11µM*
O=C(O)CCC(=O)Nc1ccc(C(=O)OC2CCCCC2)cc1	0%	?	18µM*	-14	?
O=C(N/N=C/c1ccc(OCc2ccccc2)cc1)c1ccco1	0%	?	?	-6	-2%
CC(C)(C)CC(C)(C)NC(=S)NC1CCN(Cc2ccccc2)CC1	1%	-5%	14µM*	0	10µM*
CC/C(=N\NC(=O)c1nnn(-c2nonc2N)c1CN(C)c1ccccc1)c1ccccc1	-1%	-20%	-5%	-6	-5%
CCOC(=O)C(C(=O)c1ccccc1)[C@H](CCc1ccccc1)NC(=O)OC (some centres undefined)	.	.	13%	.	-4%
COc1cc(C(=O)Nc2cccc3cccnc23)cc(OC)c1OC	-1%	21µM*	-3%	6	-16%
CCCCCn1c(SCc2ccncc2)nc2cc(C(=O)NCc3ccco3)ccc2c1=O	0%	6.5µM*	?	-23	0%
CC(=O)Nc1ccc(S(=O)(=O)Nc2nc(C)nc3sc(C)c(C)c23)cc1	-1%	-5%	.	4	.

Compound activity as filed in PubChem BioAssay.
